Assay outcomes from PubChem.
Many of the other results were omitted from the sample, so hits are more common in it than they were.
ST2 IL33 inh = inhibitors of human ST2 (IL1RL1) binding to IL-33. Q01638. AlphaLISA ST2-Fc/biotin-IL-33 interaction, 1 h. inhibition, % for hits at 17 µM. actives 2.3% (n = 78,000); in the data active = inhibition above about 30%
Target sequence (Q01638 whole entry, looked up): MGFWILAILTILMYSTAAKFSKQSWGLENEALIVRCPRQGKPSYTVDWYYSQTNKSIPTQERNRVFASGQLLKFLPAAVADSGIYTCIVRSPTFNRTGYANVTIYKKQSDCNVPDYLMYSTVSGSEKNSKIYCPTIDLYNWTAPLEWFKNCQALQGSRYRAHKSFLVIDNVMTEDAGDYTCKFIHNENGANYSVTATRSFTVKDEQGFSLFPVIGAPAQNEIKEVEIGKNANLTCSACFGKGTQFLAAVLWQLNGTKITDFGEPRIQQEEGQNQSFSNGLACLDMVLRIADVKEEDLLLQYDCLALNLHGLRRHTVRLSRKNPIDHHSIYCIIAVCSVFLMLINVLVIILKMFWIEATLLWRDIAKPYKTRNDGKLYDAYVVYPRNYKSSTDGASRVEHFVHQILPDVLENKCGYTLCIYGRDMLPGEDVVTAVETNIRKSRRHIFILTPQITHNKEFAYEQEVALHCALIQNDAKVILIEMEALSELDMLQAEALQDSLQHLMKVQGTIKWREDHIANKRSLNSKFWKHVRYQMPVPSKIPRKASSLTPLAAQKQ
Starred values were filed as active, the others as inactive; ! = not confirmed by another sample.

For O=C(Nc1nc2ccccc2s1)c1ccc(S(=O)(=O)N2CCOCC2)cc1 the results were ST2 IL33 inh inactive.
`c1cnc(NC2CCN(c3nc(-c4ccncc4)nc4c3CNC4)CC2)nc1` gave ST2 IL33 inh inactive.
`O=[N+]([O-])c1cccc(Nc2ccccc2)c1` gave ST2 IL33 inh 33.0%*.
Screening N#CC1=C(N)OC2=C(C(=O)CCC2)C1c1cccc([N+](=O)[O-])c1 (stereo not drawn) returned ST2 IL33 inh inactive.
N#C/C(=C\c1ccc(-c2cc([N+](=O)[O-])ccc2Cl)o1)c1[nH]nc(N)c1C#N was read as ST2 IL33 inh 45.0%*.
For O=C(Nc1cccc(-c2nc3ccccc3[nH]2)c1)c1ccccc1 the results were ST2 IL33 inh inactive.
For O=C(CCCn1c(=O)[nH]c2ccsc2c1=O)NC1CCCCCCC1 the results were ST2 IL33 inh inactive.
For CC(C)CCNC(=O)CCS(=O)(=O)c1cccc2nonc12 the results were ST2 IL33 inh 60.0%*.
Screening O=C(CN1C(=O)/C(=C/c2ccccc2F)Sc2ccccc21)NC1CCCC1 returned ST2 IL33 inh inactive.
CNc1nc(C(=O)N2CCC3(CCCN(C)CC3)CC2)cs1 was read as ST2 IL33 inh inactive.
For O=C(Nc1ccccc1)N[C@H]1C[C@H]2C(=O)NC[C@@H](CCC(=O)N3CCN(c4ccccn4)CC3)N2C1 the results were ST2 IL33 inh inactive.
CCCc1nc(C)cc(N2CCCn3nc(C(=O)O)cc3C2)n1 was read as ST2 IL33 inh inactive.
`Cc1[nH]n(-c2ccccc2)c(=O)c1C=Nc1cccc(N)c1` gave ST2 IL33 inh inactive.
O=C(Cn1c(=O)[nH]c2ccsc2c1=O)N1CCC(Cc2ccccc2)CC1 was read as ST2 IL33 inh inactive.
For COc1cc(OC)c(OC)cc1CN1CCN(c2cc(C)ccc2C)CC1 the results were ST2 IL33 inh 35.0%*.
`CC1=NN(c2cc(C(=O)O)cc(C(=O)O)c2)C(=O)/C1=C\c1ccc(N(C)C)cc1` gave ST2 IL33 inh 76.0%*.
For CCC(C(Nc1ccccc1)c1ccccc1)[N+](=O)[O-] (stereo not drawn) the results were ST2 IL33 inh inactive.
For CCC1=C(C)/C(=C\c2[nH]c(C)c(CC)c2C)N=C1C the results were ST2 IL33 inh 78.0%*.
For O=C1C(Nc2ccccc2)=CC(c2ccc(O)cc2)N1c1ccccc1 (stereo not drawn) the results were ST2 IL33 inh inactive.
`C=CCOc1ccc(/C=C2\C(=O)N(c3ccc(Cl)c(C(=O)O)c3)N=C2C)cc1OC` gave ST2 IL33 inh inactive.
Screening O=C1/C(=C/c2ccccc2[N+](=O)[O-])Sc2ccccc21 returned ST2 IL33 inh 31.0%*.
For CC(C)(C)c1[nH]nc2c1C(c1ccccc1Cl)C(C#N)=C(N)O2 (stereo not drawn) the results were ST2 IL33 inh inactive.
`COc1ccc(-c2[nH]c3ccccc3c2C(C[N+](=O)[O-])c2ccco2)cc1` (stereo not drawn) gave ST2 IL33 inh inactive.
Screening Cc1ccccc1-c1noc(CN2CCCC(N3CCCC3=O)C2)n1 (stereo not drawn) returned ST2 IL33 inh inactive.
`CCCOc1ccc(C(O)=C2C(=O)C(=O)N(c3nccs3)C2c2cccs2)cc1` (stereo not drawn) gave ST2 IL33 inh inactive.
Oc1ccc(Nc2nc3nonc3nc2Nc2cccc(Br)c2)cc1 was read as ST2 IL33 inh inactive.
Cc1cccc(Nc2c3c4c(cccc4n(C)c2=O)C(=O)c2ccccc2-3)c1 was read as ST2 IL33 inh inactive.
For COCCN[C@H]1[C@@H]2OC[C@@H](O2)[C@@H](NCc2ccc(-c3ccccc3)cc2)[C@@H]1O the results were ST2 IL33 inh 36.0%*.
Screening COc1cc(NCCNC(=O)c2ccncc2)ncn1 returned ST2 IL33 inh inactive.
Cc1ccc2[nH]c(=O)nc(-c3ccccc3)c2c1 was read as ST2 IL33 inh inactive.
For Cc1ccc(NC(=O)C(c2ccccc2)c2ccccc2)c([N+](=O)[O-])c1 the results were ST2 IL33 inh 41.0%*.
Screening Nc1ccc(C(=O)Nc2ccc(Oc3ccc(NC(=O)c4ccc(N)cc4)cc3)cc2)cc1 returned ST2 IL33 inh inactive.
For COc1cc(Br)cc(/C=C2\Sc3ccccc3C2=O)c1O the results were ST2 IL33 inh 60.0%*.
COc1cc(C=O)ccc1OCCOc1ccc(Br)cc1Cl was read as ST2 IL33 inh inactive.
`CCOc1ccc(OCC(=O)Nc2c(C(=O)Nc3cccc(F)c3)oc3ccccc23)cc1` gave ST2 IL33 inh inactive.
For COc1ccc(CN2C(=O)CO[C@H]3CN(Cc4ccc(C(=O)O)cc4)C[C@H]32)cc1 the results were ST2 IL33 inh inactive.
Screening O=[N+]([O-])c1ccc2nn(-c3ccccc3)nc2c1 returned ST2 IL33 inh inactive.
Screening COc1ccc(C(=O)Nc2cccc(C)c2C)cc1 returned ST2 IL33 inh inactive.
Screening COc1cc2c(cc1OC)C(C(=O)NCc1ccc(C)o1)C1c3ccccc3CCN1C2=O (stereo not drawn) returned ST2 IL33 inh inactive.
COCC(=O)N[C@H]1CCN2C(=O)c3cc(-c4cccc(C)c4C)ccc3NC(=O)[C@@H]2C1 was read as ST2 IL33 inh inactive.
COC(=O)C1C(=O)C2=C(CC1C)NC(C)=C(C(=O)OC(C)C)C2c1cccc(OC)c1OC (stereo not drawn) was read as ST2 IL33 inh inactive.
`Cc1ccc(C(=O)Nc2cccc(OCc3cc(=O)n4cc(Cl)ccc4n3)c2)cc1` gave ST2 IL33 inh inactive.
`O=C(CCC1CCN(Cc2cccc(Oc3ccccc3)c2)CC1)N1CCCC1` gave ST2 IL33 inh inactive.
For O=C1Nc2cc(Cl)c(Cl)cc2N(O)N1c1ccc([N+](=O)[O-])cc1 the results were ST2 IL33 inh inactive.
`O=C1CC(N2CCCC(CO)C2)C(=O)N1c1ccccc1` (stereo not drawn) gave ST2 IL33 inh inactive.
COc1ccc(/C=C2/SC(=O)N(CCC(=O)Nc3ccccc3Br)C2=O)cc1 was read as ST2 IL33 inh inactive.
Screening O=[N+]([O-])c1ccc(-c2nc(NC3CCCCC3)c3ccccc3n2)cc1 returned ST2 IL33 inh inactive.
COc1cccc2cc(-c3nc(-c4ccc5ccccc5c4)cs3)c(=O)oc12 was read as ST2 IL33 inh inactive.
Screening CCn1c(C)csc1=NC(=O)c1ccccc1O returned ST2 IL33 inh inactive.
`Cc1ccc(C)c(CN2C(=O)CSc3ccc(C(=O)NCCN(C)C)cc32)c1` gave ST2 IL33 inh inactive.
Screening Cc1sc2ncnc(Nc3ccccc3Cl)c2c1C returned ST2 IL33 inh inactive.
For CCOC(=O)N1CCC(NCCSc2ncn[nH]2)CC1 the results were ST2 IL33 inh inactive.
For Cc1ccc(C(=O)n2nc(C)c(Sc3ccccc3)c2C)cc1 the results were ST2 IL33 inh inactive.
For COc1ccccc1C(=O)NC[C@@H]1C=C(C)[C@H](CC(=O)N2CCCC2)C[C@H]1C(C)C the results were ST2 IL33 inh inactive.
`CC1CCN(C(=O)Cn2c(=O)n(-c3ccccc3)c(=O)c3sccc32)CC1` gave ST2 IL33 inh inactive.
Screening COc1ccc(C(=O)COc2ccc(Cl)cc2)cc1 returned ST2 IL33 inh inactive.
COc1ccc(C2CC(c3ccccc3O)=Nc3ncnn32)cc1 (stereo not drawn) was read as ST2 IL33 inh inactive.
Screening CCCCN(C)C(=O)CNC(=O)Cn1ccc2ccccc2c1=O returned ST2 IL33 inh inactive.
